“And” between values parts separate entries of the source, which are not always exact repeats. Equal values may be shown once. Records with an inconclusive call do not appear. Entries that show only a call come without a potency. Some compounds were tested as several samples or in several runs, with calls that do not always agree. The source made the active and inactive calls. Calls follow the shape of the full dose curve.
Target: 5-hydroxytryptamine receptor 2A (Homo sapiens) (UniProt P28223)
Experiment: 5-hydroxytryptamine receptor 2A (HTR2A) small molecule agonists, cell-based qHTS assay (AID 1963587); also: nearly all actives have a fitted effect of over 30% in size
Conditions: HTR2A-CHO cells, calcium flux fluorescence, agonist mode; series mostly up to 76.8 µM
How it was run: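 HTR2A-CHO cells, plated 18 h at 37 C/5% CO2, dye-loaded 1 h at 37 C; compounds in DMSO added by pin tool (agonist mode). Intracellular calcium flux read as kinetic fluorescence on FDSS over 2 min at 1 s intervals.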
Potency is read from the fitted curve at half-maximal effect.

5-hydroxytryptamine receptor 2A (Homo sapiens), sequence (P28223 whole entry, looked up): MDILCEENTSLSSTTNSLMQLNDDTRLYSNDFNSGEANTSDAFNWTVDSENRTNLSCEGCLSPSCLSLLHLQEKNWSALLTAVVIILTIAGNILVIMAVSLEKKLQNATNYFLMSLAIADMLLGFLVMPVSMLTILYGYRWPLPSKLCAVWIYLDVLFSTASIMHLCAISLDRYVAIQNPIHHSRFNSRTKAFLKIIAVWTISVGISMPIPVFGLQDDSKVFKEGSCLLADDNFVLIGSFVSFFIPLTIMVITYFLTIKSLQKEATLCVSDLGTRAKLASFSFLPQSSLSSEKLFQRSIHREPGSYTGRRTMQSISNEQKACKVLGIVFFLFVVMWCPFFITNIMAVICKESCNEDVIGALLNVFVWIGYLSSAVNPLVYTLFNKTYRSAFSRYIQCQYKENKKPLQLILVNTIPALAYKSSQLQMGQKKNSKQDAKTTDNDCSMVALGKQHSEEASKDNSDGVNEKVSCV

SMILES | Potency
CCCCCCCCCCCCOCC1CO1 (centres undefined) | inactive
CCC/C=C/C=O | inactive
CCCCC(CC)COC(C)=O (centres undefined) | inactive
NC[C@H](O)c1ccc(O)c(O)c1 | inactive
CC/C=C\C/C=C\C/C=C\CCCCCCCC(=O)O | inactive
OCCNCCO | inactive
CCCCC(CC)COP(=O)(O)OCC(CC)CCCC (centres undefined) | inactive
Oc1ccc2cc(SSc3ccc4cc(O)ccc4c3)ccc2c1 | inactive
O=C(O)c1ccc(C(=O)O)c(C(=O)O)c1 | inactive
CCN(CC)c1ccc(C(=O)c2ccccc2C(=O)O)c(O)c1 | inactive
N[C@@H](Cc1c[nH]c2ccc(O)cc12)C(=O)O | 599 nM (active) and 8.49 µM (active)
O=[N+]([O-])c1ccc2nc[nH]c2c1 | inactive
CCCCCCCCCCCCCC[P+](CCCC)(CCCC)CCCC | 21.8 µM (active) and 54.9 µM (active)
CC1COc2ccccc2N1C(=O)C(Cl)Cl (centres undefined) | inactive
OC1CCCC1 | inactive
S=C(NC1CCCCC1)NC1CCCCC1 | inactive
CC(C)c1ccc(S(=O)(=O)O)cc1 | inactive
CC(C)CC(C)O (centres undefined) | inactive
CCCCCCCCCCCC(=O)N(C)CC(=O)O | inactive
O=C1OC2(c3ccccc31)c1cc(Br)c(O)c(Br)c1Oc1c2cc(Br)c(O)c1Br | 22.2 µM (active) and 1.59 µM (active) and 19 µM (active)
NCCNCCNCCNCCN | inactive
CC(=O)OC1CC(C)OC(C)O1 (centres undefined) | inactive

Target: Muscarinic acetylcholine receptor M1 (Homo sapiens) (UniProt P11229)
Experiment: Cholinergic receptor muscarinic 1 (CHRM1) small molecule antagonists, cell-based qHTS assay (AID 1963588); also: nearly all actives have a fitted effect of over 40% in size
Conditions: CHRM1-CHO antagonist mode, calcium flux fluorescence; series mostly up to 61.5 µM
How it was run: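 Compounds were tested at 15 concentrations in three independent runs. Dye-loaded CHRM1-CHO cells were exposed 5 min at room temperature before stimulation by acetylcholine added at 50nM. Intracellular calcium was read kinetically on FDSS for 3 min.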

Muscarinic acetylcholine receptor M1 (Homo sapiens), sequence (P11229 whole entry, looked up): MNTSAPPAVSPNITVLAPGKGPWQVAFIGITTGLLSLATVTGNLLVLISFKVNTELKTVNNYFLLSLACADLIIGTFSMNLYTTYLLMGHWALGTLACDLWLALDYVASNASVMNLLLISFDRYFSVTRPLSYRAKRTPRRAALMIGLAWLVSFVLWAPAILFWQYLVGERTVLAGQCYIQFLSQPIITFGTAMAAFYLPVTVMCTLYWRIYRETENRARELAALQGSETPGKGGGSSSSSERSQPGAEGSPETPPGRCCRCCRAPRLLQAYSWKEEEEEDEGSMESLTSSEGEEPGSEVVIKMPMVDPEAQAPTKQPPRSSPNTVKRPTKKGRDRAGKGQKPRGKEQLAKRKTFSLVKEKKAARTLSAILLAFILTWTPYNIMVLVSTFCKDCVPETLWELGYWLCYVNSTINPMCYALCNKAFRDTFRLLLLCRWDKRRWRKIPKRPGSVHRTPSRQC

SMILES | Potency
CCCCCCCCCCCCOCC1CO1 (centres undefined) | inactive
CCC/C=C/C=O | inactive
NC[C@H](O)c1ccc(O)c(O)c1 | inactive
CC/C=C\C/C=C\C/C=C\CCCCCCCC(=O)O | inactive
Oc1ccc2cc(SSc3ccc4cc(O)ccc4c3)ccc2c1 | inactive
O=C1c2ccccc2CCc2ccccc21 | inactive
CCN(CC)c1ccc(C(=O)c2ccccc2C(=O)O)c(O)c1 | inactive
C=CC(=O)NCOCCCC | inactive
O=[N+]([O-])c1ccc2nc[nH]c2c1 | inactive
CCCCCCCCCCCCCC[P+](CCCC)(CCCC)CCCC | inactive and 9.42 µM (active)
S=C(NC1CCCCC1)NC1CCCCC1 | inactive
CC(C)CC(C)O (centres undefined) | inactive
OCC(CO)(CO)CO | inactive
CCCCCCCCCCCC(=O)N(C)CC(=O)O | inactive
O=C(COc1ccc(Cl)cc1)N1CCN(Cc2ccc3c(c2)OCO3)CC1 | 37.5 µM (active) and inactive
O=C1OC2(c3ccccc31)c1cc(Br)c(O)c(Br)c1Oc1c2cc(Br)c(O)c1Br | inactive
Cc1cc(OCCOCC[N+](C)(C)Cc2ccccc2)ccc1C(C)(C)CC(C)(C)C | 2.96 µM (active) and 2.59 µM (active)

— PubChem BioAssay (Tox21)
